Data taken from paper PMC7819943, “Rice protein-binding microarrays: a tool to detect cis-acting elements near promoter regions in rice”.
Whole data set: some 35,000 sequences, median “fluorescence intensity (a.u.)” near 10,000, cut for the highest 2% near 52,000. The full list was thinned out, with the highest values kept by preference.

These sequences were tested against T1, OsWOX13 (Oryza sativa, UniProt Q5QMM3 1-267) (assay: protein-binding microarray (RPBM); PBS, 2% BSA, 51.3 ng/ul salmon testes DNA, 50 uM zinc acetate, 200 nM TF, 25 C, 1 h; high values mean tight binding). Settings: protein: recombinant; tags: N-terminal polyhistidine and DsRed monomer fusion (pET32a); label: CyDye5-dUTP incorporated in the synthesized complementary strand; 3' TTTTT single-stranded linker to array surface; dsDNA, one strand shown.
T1 sequence: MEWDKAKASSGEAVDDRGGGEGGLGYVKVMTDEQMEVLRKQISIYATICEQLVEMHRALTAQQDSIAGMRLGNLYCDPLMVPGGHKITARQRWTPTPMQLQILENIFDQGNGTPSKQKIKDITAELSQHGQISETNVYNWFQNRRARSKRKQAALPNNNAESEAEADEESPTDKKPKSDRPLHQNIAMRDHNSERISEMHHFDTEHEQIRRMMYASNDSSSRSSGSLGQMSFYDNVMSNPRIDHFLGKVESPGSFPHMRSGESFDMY
How it was run: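 In PBS with 2% BSA, salmon testes DNA and 50 µM zinc acetate, 200 nM protein was incubated on a custom Agilent array at 25 °C for 1 h and then washed off. The array had been made double-stranded by primer extension with Cy5-dUTP and blocked with 2% BSA. The proteins were transcription factors fused N-terminally to polyhistidine and DsRed, expressed in E. coli BL21-CodonPlus and purified on Ni–NTA. The binding signal is per-feature fluorescence intensity (arbitrary units) from an Axon 4000B scanner.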

Sequence	binding signal
TCTAATTAGTAAACTGTAGTAGTGAGCAAATTGTACTAGACGGAGTCACCTAGTGCAG	20900 fluorescence intensity (a.u.)
AGTCTAATTGAGTGATTGTATACATGTTCAATGTTCATGGCGGAGTCACCTAGTGCAG	65300 fluorescence intensity (a.u.)
AATAGATAGATTGATACCACCACTTAACTATACTAATGCTCGGAGTCACCTAGTGCAG	63700 fluorescence intensity (a.u.)
AGCTAATAATTACTAATTACTAAGTAATACTTCCTCTGTTCGGAGTCACCTAGTGCAG	41700 fluorescence intensity (a.u.)
TACATCACTAATCACGTTGCTTCGATGACACCTCCTTCTTCGGAGTCACCTAGTGCAG	7440 fluorescence intensity (a.u.)
ATGTGATTATTTCGTCCTGCTGTAAACTTGGTGCAAGTGACGGAGTCACCTAGTGCAG	18600 fluorescence intensity (a.u.)
TTTGTTATAATTGATATTTAATTAATCATATGGTAATTACCGGAGTCACCTAGTGCAG	27800 fluorescence intensity (a.u.)
TGTATGATTTATGTATAATTAGAGATATACAATCATATAACGGAGTCACCTAGTGCAG	16900 fluorescence intensity (a.u.)
GTGTATCATCTAGGTCCTAAATTGACACATCCCCTCTAGGCGGAGTCACCTAGTGCAG	10100 fluorescence intensity (a.u.)
CAACTTGATTAGTAGTAGTACTAGTTTGATTTTGTCCTGGCGGAGTCACCTAGTGCAG	54200 fluorescence intensity (a.u.)
GTAGTTAACCATTTAACCTGATGATGTGAGGACGAAAGAACGGAGTCACCTAGTGCAG	4950 fluorescence intensity (a.u.)
TTTAGTATATAATAGATAGATAGATAGAAGATTTGTACTACGGAGTCACCTAGTGCAG	4500 fluorescence intensity (a.u.)
CCTCCTCATCATGGCTTAATTAATTAATACTCCTAGCTGCCGGAGTCACCTAGTGCAG	29000 fluorescence intensity (a.u.)
AAATTAAATTTTATTTGTTGAAAATAATATCATTGGATTGCGGAGTCACCTAGTGCAG	6020 fluorescence intensity (a.u.)
GCAATAATAATTACTGATAGCCACCACTATCAATAATAATCGGAGTCACCTAGTGCAG	12600 fluorescence intensity (a.u.)
CATCAACATATAATTGATTAAATATTAATTATAACAAACTCGGAGTCACCTAGTGCAG	45700 fluorescence intensity (a.u.)
GCTTGACGACACCATTCGGATTGTTCCATCACTTCCATACCGGAGTCACCTAGTGCAG	3540 fluorescence intensity (a.u.)
TGATTGTACGTATTCTGATTGATTGCTTATCGATATCTCACGGAGTCACCTAGTGCAG	26100 fluorescence intensity (a.u.)
ATGACACATGCCGTTGATTGGTTGACACAGATCGGATTCGCGGAGTCACCTAGTGCAG	46900 fluorescence intensity (a.u.)
TTTTAGGTTAATTACTTCTATTGGTCAACTCAATATGCAGCGGAGTCACCTAGTGCAG	5660 fluorescence intensity (a.u.)
TGGCAATGATTTATACTTCAATCATAATTGTTTGCTTAGGCGGAGTCACCTAGTGCAG	24000 fluorescence intensity (a.u.)
ACTGTGACACATGATGAACTGTTTATTTTGCATGATCTATCGGAGTCACCTAGTGCAG	5480 fluorescence intensity (a.u.)

Sequence	binding signal
GCCAAATTAGATGGAAAGTTGGTTATATAGGTGTTTATATCGGAGTCACCTAGTGCAG	29100 fluorescence intensity (a.u.)
TACTCTGATTTTGTCCATTACCAGCTGCAAATGGACCAGCCGGAGTCACCTAGTGCAG	19300 fluorescence intensity (a.u.)
CTTGATTGGATCAGGATCATTTGGCATGGTTTACAAGGGCCGGAGTCACCTAGTGCAG	65100 fluorescence intensity (a.u.)
ACGGATTAATTAGGCTTAATAAATTTGCCTCGCGGTTTCTCGGAGTCACCTAGTGCAG	39200 fluorescence intensity (a.u.)
CTAAATTATACGGAGATGATAATGTAGTTACAGTGCAGTTCGGAGTCACCTAGTGCAG	21900 fluorescence intensity (a.u.)
TGGGCCTGATTAACATGTGCTGTAGAATCGTACAACTGTGCGGAGTCACCTAGTGCAG	7530 fluorescence intensity (a.u.)
CTATGTCTGTGTTTGATGATTGCAAGCTGATGTGGGATGGCGGAGTCACCTAGTGCAG	9180 fluorescence intensity (a.u.)
TGAGTAATTGATAGTGACACGGCTATCCAACCAATCCAGGCGGAGTCACCTAGTGCAG	65100 fluorescence intensity (a.u.)
TTGTATAAATGAGCTATCAGATTGGCTATAGATAAATTGGCGGAGTCACCTAGTGCAG	12000 fluorescence intensity (a.u.)
CTTAAATCATGATGATTTTATTGGTTGTTGGCATGCACAGCGGAGTCACCTAGTGCAG	30500 fluorescence intensity (a.u.)
GCATGACAAATGGCGTTAATTAGTCCACAAATAATATATACGGAGTCACCTAGTGCAG	3210 fluorescence intensity (a.u.)
CAAAATTTGATGAATGGAAGGGTCGAAACTGAGTGATTGCCGGAGTCACCTAGTGCAG	23600 fluorescence intensity (a.u.)
GTAATTATAATTTATTTTGTTATGAGTTGTTTTATCACTCCGGAGTCACCTAGTGCAG	6220 fluorescence intensity (a.u.)
TTAACAGATTCTTCTTAATTAATAAATAAGCTGTCATGATCGGAGTCACCTAGTGCAG	17300 fluorescence intensity (a.u.)
TATGCAGTTTTACAATAATTTAATTAAAGTACAGTTTTGTCGGAGTCACCTAGTGCAG	5420 fluorescence intensity (a.u.)
AGATACTTAATTAGTGTCTTCTATAAGCAAAGGTCAGGAACGGAGTCACCTAGTGCAG	11300 fluorescence intensity (a.u.)
CATGATTGAAACATTACTTGATGGCTTCTGGTCCTACCCACGGAGTCACCTAGTGCAG	53900 fluorescence intensity (a.u.)
AAACAGTTTTCCCCAAAATTGATTGTAAATATACATATACCGGAGTCACCTAGTGCAG	14900 fluorescence intensity (a.u.)
TCTTTGTCAATCTTGTTTGGTTGCTCAAATCTTTTGGTGGCGGAGTCACCTAGTGCAG	7260 fluorescence intensity (a.u.)
ATATAGTTACCAAAATTTGACAGCAAACTAAATGTAGCCACGGAGTCACCTAGTGCAG	7890 fluorescence intensity (a.u.)
TGCTAATAAATCTTGATTTGTTTCACATAGAAGCTGCATCCGGAGTCACCTAGTGCAG	26400 fluorescence intensity (a.u.)
AATACAATTAATTACAGTTAATTAAATGATAGAAAGAGTTCGGAGTCACCTAGTGCAG	55400 fluorescence intensity (a.u.)

Sequence	binding signal
ATTAATTAAAGCTAATTAAACGATGTTGTTTATTAGGCTTCGGAGTCACCTAGTGCAG	58700 fluorescence intensity (a.u.)
GAAATAAATTTTGGATTGGCTATGTTAATATGATATGACCCGGAGTCACCTAGTGCAG	25900 fluorescence intensity (a.u.)
GAGTAATATTCAACATTTTGATTAGAGGTTAACCGGTGTACGGAGTCACCTAGTGCAG	5370 fluorescence intensity (a.u.)
TTAATTTACCGGATTCAATATTCCATATTTAGAAGTCACCCGGAGTCACCTAGTGCAG	3350 fluorescence intensity (a.u.)
AGTTCCCTCTAATTATAATTATAATGTCCTTGGTTTAGGACGGAGTCACCTAGTGCAG	16200 fluorescence intensity (a.u.)
TACTAATTTAGAGTATTAAACATAAACTAATAATAAAAGTCGGAGTCACCTAGTGCAG	9830 fluorescence intensity (a.u.)
GTAACGGGATGATTGAAGCTACAACGAGAATGGCAACGTCCGGAGTCACCTAGTGCAG	22200 fluorescence intensity (a.u.)
ATCTAATCTTGAATTAAACTCACTATCAATTCCCACCATCCGGAGTCACCTAGTGCAG	4380 fluorescence intensity (a.u.)
GACTAATTAATAATTAGTTAATTGACTAATCAGGATAATTCGGAGTCACCTAGTGCAG	46800 fluorescence intensity (a.u.)
TTGATTGATTTGTTTGCACTCCATGAAATAAGTGAGGGCTCGGAGTCACCTAGTGCAG	65200 fluorescence intensity (a.u.)
TTGATTGCGAATGATTGGAGCTGGTTGCTGTTGCTAGATCCGGAGTCACCTAGTGCAG	57800 fluorescence intensity (a.u.)
AACACATTGGATTGATTGATCTGTCGCGGAACAGATTGACCGGAGTCACCTAGTGCAG	52300 fluorescence intensity (a.u.)
AACTAAACATAATCTTTGAAAAGTTTGATTTTGAACACGGCGGAGTCACCTAGTGCAG	6770 fluorescence intensity (a.u.)
TTAATTGATTGAATCACATCCTTCCGGATTGTTTTGATCCCGGAGTCACCTAGTGCAG	40800 fluorescence intensity (a.u.)
CAAAACTGTCATTTTGTATGATTTCTCTCTCATCAATTGGCGGAGTCACCTAGTGCAG	17500 fluorescence intensity (a.u.)
GTTTATTTGGGCCTGATTGGCACAGATGGTAGTGCCATGTCGGAGTCACCTAGTGCAG	31700 fluorescence intensity (a.u.)
GATTCCCTTCTTTTCTTTGGTTGATTTCTTTCTGTATTTCCGGAGTCACCTAGTGCAG	5880 fluorescence intensity (a.u.)
TTCTGCTGATTGGAATGACTACAACACTAGAGTTGTCTGTCGGAGTCACCTAGTGCAG	56100 fluorescence intensity (a.u.)
AATGACTGATTAATTAGGCTTAATAAATTCATCTCGCAGTCGGAGTCACCTAGTGCAG	59600 fluorescence intensity (a.u.)
ACTTATATTCTTTAACTTATGATTGGAGGTATATACTATACGGAGTCACCTAGTGCAG	5760 fluorescence intensity (a.u.)
TAGTTAAATTTCCATTTAACTAGGGATAAATTAAATGGCTCGGAGTCACCTAGTGCAG	20200 fluorescence intensity (a.u.)
TTCAACCATAAATTGAATTGAATAGGACGGATGATGGTTACGGAGTCACCTAGTGCAG	12700 fluorescence intensity (a.u.)

Sequence	binding signal
TTTGATTTGTTAATCCAGCTAGTCGTGGGGAATAGTGAAGCGGAGTCACCTAGTGCAG	42700 fluorescence intensity (a.u.)
AATTAGTAAATACTTAATTAATCATGAGAAAATGTATTGCCGGAGTCACCTAGTGCAG	3350 fluorescence intensity (a.u.)
CCTGTTAAATTGATCTGCCCTGATTAATTGACCCACCGACCGGAGTCACCTAGTGCAG	38100 fluorescence intensity (a.u.)
TTATAATTGGAAAATAAATGAAGGGTTATAATTAAATGAACGGAGTCACCTAGTGCAG	12000 fluorescence intensity (a.u.)
ATACATTGATTAATCAGCCAGCCAGCCAGCCAGCCACTGACGGAGTCACCTAGTGCAG	28700 fluorescence intensity (a.u.)
CATGATTAATTTTAGGCCGGTCATTGCTCGTGTCCTTGTTCGGAGTCACCTAGTGCAG	65300 fluorescence intensity (a.u.)
TGTAATAATAATTTAATCGATCTTTCAAGGGGCATTCTCGCGGAGTCACCTAGTGCAG	8040 fluorescence intensity (a.u.)
ATTCATTAATCTGTACTAATTGATATTGCTAAGCAGCTGCCGGAGTCACCTAGTGCAG	34200 fluorescence intensity (a.u.)
CGAAGATTGAGTCCTTTGAAGCCGAGCTCTCCATGGCCATCGGAGTCACCTAGTGCAG	17100 fluorescence intensity (a.u.)
CTTAAACAAATGATAGTACGATCCCATCTGATTGGGTGTTCGGAGTCACCTAGTGCAG	7540 fluorescence intensity (a.u.)
TAACCTTAATTAATTGATTAAATTACAAATATTCTAGCCCCGGAGTCACCTAGTGCAG	44000 fluorescence intensity (a.u.)
GGATTTGATTGGATAAGCCGCTCGTAAGGACACCGTGCCTCGGAGTCACCTAGTGCAG	52300 fluorescence intensity (a.u.)
TCTAAATTTAACTTGCATCACATTAGTTCTGGAAAGAGCACGGAGTCACCTAGTGCAG	12200 fluorescence intensity (a.u.)
ACCCTCATCTCTTCTCCTGATTGAATTGTCTTCCTCAACCCGGAGTCACCTAGTGCAG	30400 fluorescence intensity (a.u.)
TCTTCTGATTGCTTTCACACAAGATCCAGCAAAATTAATTCGGAGTCACCTAGTGCAG	16900 fluorescence intensity (a.u.)
CAAAACTAAAATGTTATCATATAATTATATATTTAAGACCCGGAGTCACCTAGTGCAG	8760 fluorescence intensity (a.u.)
TTCTTGATGGAAATTGAAATTGTGTGTGTGGGATGCAGGACGGAGTCACCTAGTGCAG	46400 fluorescence intensity (a.u.)
GTCATCAATGATTCAGTGTTAACTACTCCATTTCTAGAAACGGAGTCACCTAGTGCAG	3880 fluorescence intensity (a.u.)
ATCTTTAATTTTGATATTTAATTTTAATCATTGGAAAGGGCGGAGTCACCTAGTGCAG	25000 fluorescence intensity (a.u.)
